# In PubChem BioAssay (NCI):
# Compounds without any hit were thinned out: in the full panel of roughly 83,000, 20% have a hit.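 How to read the values: 0–100, growth inhibition (40 = 60% inhibited); 0, no net growth; -100 to 0, cell death (-40 = 40% of starting cells died; -100 = all dead).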 Active and inactive are the calls of the source. The calls were made as follows: active = growth percent below 10; inactive = the rest.
# System: HL-60(TB) leukemia
# Test: NCI-60 one-dose screen, 48 h (100 = growth as untreated, 0 = no growth, -100 = all killed)
# Conditions: 10 µM unless noted
row,Structure (SMILES),growth
1,COc1cc2c(cc1OCCCN1Cc3ccc(OCCCCC(=O)N4CCC(CCN5CCCC5)CC4)cc3C1)N=C(N)C21CCCC1,84.9% (inactive)
2,COc1ccc(-c2nc(SCCC(C)C)nc(N/N=C(/C)c3ccc(N)cc3)c2C#N)cc1,83.8% (inactive)
3,Oc1[nH]c2ccc(Cl)cc2c1/C=c1/ccc2c(c1)N=C(c1ccc(C(F)(F)F)cc1)N=2,75.1% (inactive)
4,CC(=O)Nc1ccc(-c2ccc3c(c2)NC(=O)/C3=C\c2ccc[nH]2)cc1,95.5% (inactive)
5,O=C(CCOCCNC(=O)COc1ccc2c(c1)OCC(c1ccc(F)cc1)C2=O)NCCCC(O)(P(=O)(O)O)P(=O)(O)O (stereo not given),104% (inactive)
6,O=C(O)c1cn(C2CC2)c2cc(N3CCN(C(=O)Nc4nc(-c5ccc(Cl)cc5)cs4)CC3)c(F)cc2c1=O,-26.2% (active)
7,CC1(C)N=C(N)N=C(N)N1c1cccc(CN)c1,86.8% (inactive)
8,Cc1cccnc1NC1OC(=O)c2ccccc21 (stereo not given),100% (inactive)
9,O=C1c2cc3c(cc2-c2c1c1ccc(Cl)cc1c(=O)n2CCCn1ccnc1)OCO3,-29.1% (active)
10,Cc1ccc(Nc2nc(N)nc(Nc3ccc4ccccc4c3)n2)cc1,22.5% (inactive)
11,CC(C)C1=NOC(=O)C1=Cc1cn(-c2ccccc2)nc1-c1ccccc1,-45.2% (active)
12,C[C@H](c1nc2ccc(C#N)cc2[nH]1)[C@H]1CC[C@H]2[C@@H]3CCC4=CC(=O)CC[C@]4(C)[C@H]3CC[C@]12C,56.3% (inactive)
13,O=C(NCCN1CCCCC1)n1cc(-c2ccncc2)c(-c2ccc(Cl)c(O)c2)n1,71.1% (inactive)
14,N#Cc1c(NC(=O)c2ccccc2)sc2c1CCC(=O)C2,-2.62% (active)
15,NC(=NCCCOc1ccc(F)cc1)Nc1ccc(Cl)cc1,72% (inactive)
16,Cc1c2cnccc2c(C)c2c1oc1ccccc12,61.8% (inactive)
17,S=c1ccnc[nH]1,59.3% (inactive)
18,CN(C)CCSC1=Nc2ccc(Cl)cc2C(c2ccccc2Cl)N(C)C1 (stereo not given),35.1% (inactive)
19,COc1cc(/C(=C2/O[C@@H]([C@H]3COC(C)(C)O3)[C@H]3OC(C)(C)O[C@@H]23)c2ccc3ccccc3c2)cc(OC)c1OC,59.2% (inactive)
20,COC(=O)[C@H](Cc1cn(C)cn1)NC(=O)[C@H](Cc1c[nH]c2ccccc12)NC(=O)Nc1cc(C(F)(F)F)cc(C(F)(F)F)c1,-54.5% [100 µM] (active)

row,Structure (SMILES),growth
1,COc1ccc(Cn2cc3c(c2-c2cc(OC)c(OC)c(OC)c2)CCc2cnoc2-3)cc1N,5.54% (active)
2,CCOC(=O)c1sc2ncnc(Nc3ccc4c(cnn4C(=O)Nc4ccccc4)c3)c2c1C,90.9% (inactive)
3,N#CC(C#N)=Cc1c(-c2ccccc2)[nH]c2ccccc12,-7.65% (active)
4,O=C(/C=C/C12c3ccccc3C(c3ccccc31)C1C(=O)N(c3ccccc3)C(=O)C12)c1ccccc1 (stereo not given),10.5% (inactive)
5,O=C(NO)c1ccc(CNc2cccc3nc(C4CC4)n(-c4ccccc4)c(=O)c23)cc1,7.45% (active)
6,O=C(Nc1ccc(NC(=O)c2cc(=O)[nH]c3ccccc23)cc1)Nc1cccc(Cl)c1,78.7% (inactive)
7,CC(=O)Oc1ccccc1C(=O)Nc1ncc([N+](=O)[O-])s1,-43.8% (active)
8,O=C(CSc1nnc(Nc2ccccc2)s1)NCCc1ccc(F)cc1,110% (inactive)
9,O=C(Nc1ccc(Cl)c(Cl)c1)NC(CO)(CO)CO,102% (inactive)
10,C=C(C)[C@@H]1CC[C@]2(COCCCNCCCN)CC[C@]3(C)[C@H](CC[C@@H]4[C@@]5(C)CC[C@H](OCCCN)C(C)(C)[C@@H]5CC[C@]43C)[C@@H]12,48.2% (inactive)
11,Cc1ccc(C(=O)Nc2ccc(CN3CCN(C)CC3)c(C(F)(F)F)c2)cc1C#Cc1cnc(N)c2ccc(F)cc12,-25.4% (active)
12,COc1ccc(CN2C(=O)/C(=C\C(=O)c3ccc(OCCN4CCCC4)cc3)c3ccccc32)cc1,4.86% (active)
13,CCCCNNC(=O)c1ccc(Br)cc1,18.3% (inactive)
14,CC(C)=CC/C=C(/C)[C@H]1CC[C@]2(C)[C@@H]1CC[C@@H]1[C@@]3(C)CCCNC(C)(C)[C@@H]3CC[C@]12C,-35.8% [100 µM] (active)
15,COC(=O)[C@]12CCC(C)(C)C[C@H]1[C@H]1/C(=N/OCCc3nn[nH]n3)C[C@@H]3[C@@]4(C)CC[C@H](OC(C)=O)C(C)(C)[C@@H]4CC[C@@]3(C)[C@]1(C)CC2,10.4% (inactive)
16,COc1cc(-c2nc3cc(Cl)c(Cl)cc3[nH]2)ccc1OCC(=O)N=Nc1c(O)[nH]c2ccc(Cl)cc12,-32.7% (active)
17,CC(=O)N(O)c1ccc(/C=C/c2ccccc2)cc1,23.4% (inactive)
18,COc1cc(/C=C2\CN(C(=O)OC(C)(C)C)C/C(=C\c3ccc(O)c(OC)c3)C2=O)ccc1O,97.1% (inactive)
19,COC(=O)[C@]12CC[C@@H](C)[C@H](C)[C@@H]1C1=CC[C@@H]3[C@@]4(C)C[C@@H](OC(C)=O)[C@H](O)[C@@](C)(CO)[C@@H]4[C@H](O)C[C@@]3(C)[C@]1(C)CC2,-56.6% (active)
20,Cc1ccc2c(c1)=C/C(=C\c1cc(-c3ccccc3)[nH]c1O)C(=O)N=2,-4.3% (active)
